Among the data in PubChem BioAssay (NCI) are growth values, retold here.

The panel holds about 83,000 compounds, 20% with a hit somewhere; the sample as a whole holds those more often.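 Testing used 96-well plates and a 48-hour single-concentration exposure. Example: -40 means 40% of the starting cells died.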 A number with no mark means an inactive call. Calls of active or inactive are those of the source. The calls were made as follows: active = growth percent below 10; inactive = the rest.

Some test systems named below: SK-MEL-2 melanoma; EKVX NSCLC; SN12C renal; UO-31 renal; TK-10 renal; ACHN renal; CAKI-1 renal; A498 renal; MOLT-4 leukemia; SR leukemia; RPMI-8226 leukemia; OVCAR-8 ovarian; OVCAR-5 ovarian; OVCAR-4 ovarian; SK-OV-3 ovarian; HS 578T breast; NCI/ADR-RES ovarian; IGROV1 ovarian; OVCAR-3 ovarian.
Common to all, as to assay: NCI-60 one-dose screen, 48 h (100 = growth as untreated, 0 = no growth, -100 = all killed)
What all share (conditions): 10 µM unless noted

For `COc1ccc(-c2csc(C3=C(O)CN(C(C)C)C3=N)n2)cc1OC`, the growth is 133% in the assay with SK-MEL-2 melanoma; 94.3% in the assay on EKVX NSCLC; 97.4% in the assay on SN12C renal; 3.91% (active) in the assay on UO-31 renal; 94.4% in the assay with TK-10 renal; 103% with ACHN renal. Moreover, the growth was 82.1% with CAKI-1 renal; 89.6% with A498 renal; 87.2% in the assay with MOLT-4 leukemia; 57% in the assay with SR leukemia; 56.3% in the assay with RPMI-8226 leukemia; 91% with OVCAR-8 ovarian. In addition, the growth with OVCAR-5 ovarian is 96.6%; with OVCAR-4 ovarian it was 117%; with SK-OV-3 ovarian, 124%; in the assay with HS 578T breast it was 110%; in the assay on NCI/ADR-RES ovarian, 98.5%.

With `C[C@H](NC(=O)[C@@H]1CSSC[C@@H](NC(=O)c2nc3ccccc3cc2O)C(=O)NCC(=O)N1C)c1ccccc1`, the growth in the assay on SK-MEL-2 melanoma is 62.2%; with EKVX NSCLC it was 42%; in the assay with SN12C renal, -17.7% (active); in the assay on UO-31 renal it was 63.8%; with TK-10 renal it was 59.9%; with ACHN renal it was 44.7%. In addition, the growth in the assay with CAKI-1 renal was 83.2%; in the assay on A498 renal it was 112%; with MOLT-4 leukemia, -8.45% (active); in the assay on SR leukemia it was -17.5% (active); with OVCAR-8 ovarian, 26.3%; in the assay on OVCAR-5 ovarian, 45.6%. Also, the growth with OVCAR-4 ovarian is 94.3%; in the assay with SK-OV-3 ovarian, 71.7%; in the assay with IGROV1 ovarian, 71.6%; in the assay on OVCAR-3 ovarian it was -51.4% (active); with HS 578T breast it was 33%; in the assay on NCI/ADR-RES ovarian it was 91.5%.

Take `O=C(c1ccccc1)N1N=C(c2ccccc2)CC1c1nnc2n(Cc3ccccc3)c(=O)c3c4c(sc3n12)CCCC4` (stereo unspecified): the growth in the assay on SK-MEL-2 melanoma is 77.6%; in the assay with EKVX NSCLC, 102%; in the assay with SN12C renal it was 120%; in the assay with UO-31 renal it was 84.4%; with TK-10 renal it was 111%; in the assay with ACHN renal, 99.8%. Besides, the growth with CAKI-1 renal is 99.3%; with A498 renal it was 114%; in the assay with MOLT-4 leukemia, 88.8%; with SR leukemia, -16.1% (active); in the assay with RPMI-8226 leukemia, 91.6%; in the assay with OVCAR-8 ovarian, 106%. The growth with OVCAR-5 ovarian is 133%; in the assay on OVCAR-4 ovarian, 108%; in the assay on SK-OV-3 ovarian, 106%; in the assay with OVCAR-3 ovarian, 112%; in the assay on HS 578T breast it was 109%; in the assay on NCI/ADR-RES ovarian it was 118%.

Turning to `N#Cc1c(N2CCNCC2)nc2sc3cc(Cl)c(Cl)cc3n2c1=N`, the growth in the assay on SK-MEL-2 melanoma was 112%; with EKVX NSCLC it was 98.8%; in the assay on SN12C renal, 93.2%; in the assay with UO-31 renal it was 80.8%; with TK-10 renal, 141%; in the assay with ACHN renal it was 102%. In addition, the growth in the assay with CAKI-1 renal is 101%; with A498 renal it was 115%; with MOLT-4 leukemia it was 70.4%; in the assay with SR leukemia, 116%; in the assay on RPMI-8226 leukemia, 80.2%; in the assay on OVCAR-8 ovarian it was 94.5%. Besides, the growth in the assay on OVCAR-5 ovarian was 131%; with OVCAR-4 ovarian it was 85.5%; in the assay on SK-OV-3 ovarian it was 84.7%; in the assay with OVCAR-3 ovarian, 107%; in the assay with HS 578T breast, 114%; in the assay on NCI/ADR-RES ovarian it was 106%.

For `Cc1ccc(N(C(=O)CCc2c[nH]c3ccccc23)[C@H](C(=O)Nc2ccc(Cl)cc2)c2cccc([N+](=O)[O-])c2)cc1`, the growth was 105% in the assay on SK-MEL-2 melanoma; 93% in the assay with EKVX NSCLC; 87.2% with SN12C renal; 47.4% with UO-31 renal; 116% in the assay on TK-10 renal; 61% in the assay with ACHN renal. Besides, the growth was 80.5% in the assay on CAKI-1 renal; 58.6% in the assay with A498 renal; 70.8% with MOLT-4 leukemia; 72.9% with SR leukemia; 87.8% with OVCAR-8 ovarian; 98.4% with OVCAR-5 ovarian. The growth with OVCAR-4 ovarian is 99.1%; in the assay with SK-OV-3 ovarian, 90.8%; in the assay on IGROV1 ovarian it was 78.7%; with OVCAR-3 ovarian, 96.9%; in the assay with HS 578T breast, 82.3%; with NCI/ADR-RES ovarian, 70.1%.

Take `Oc1c(CN2CCCC2)cc(COCc2ccc(Br)cc2)c2cccnc12`: the growth was -18% (active) in the assay with SK-MEL-2 melanoma; 27.5% in the assay on EKVX NSCLC; 12% in the assay on SN12C renal; -13.9% (active) in the assay on UO-31 renal; 7.24% (active) with TK-10 renal; 0.47% (active) in the assay on ACHN renal. Further, the growth is 1.4% (active) in the assay on CAKI-1 renal; -1.12% (active) in the assay on A498 renal; -8.18% (active) with MOLT-4 leukemia; 3.12% (active) with SR leukemia; 1% (active) in the assay on RPMI-8226 leukemia; -27% (active) in the assay on OVCAR-8 ovarian. In addition, the growth in the assay on OVCAR-4 ovarian was -5.71% (active); in the assay with SK-OV-3 ovarian, -17.4% (active); with IGROV1 ovarian, -6.09% (active); with OVCAR-3 ovarian, -4.02% (active); in the assay with HS 578T breast, 45.2%; in the assay on NCI/ADR-RES ovarian it was -40.9% (active).

As to `COc1ccc2c(c1)O/C(=C/c1ccc(OCC(=O)c3ccccc3)cc1)C2=O`, the growth with SK-MEL-2 melanoma was 108%; in the assay with EKVX NSCLC, 97%; with SN12C renal, 107%; in the assay on UO-31 renal it was -29.2% (active); with TK-10 renal, 115%; in the assay on ACHN renal, 99.5%. Also, the growth with CAKI-1 renal was 103%; with A498 renal, 170%; in the assay on MOLT-4 leukemia it was 90.3%; in the assay on SR leukemia, 72.7%; in the assay on RPMI-8226 leukemia it was 99.7%; in the assay on OVCAR-8 ovarian, 111%. For the same compound, the growth with OVCAR-5 ovarian is 88.6%; with OVCAR-4 ovarian it was 113%; in the assay with SK-OV-3 ovarian, 125%; with OVCAR-3 ovarian, 90.1%; with HS 578T breast, 350%; in the assay with NCI/ADR-RES ovarian it was 93.1%.

With `CCOC(=O)c1c2ncccc2n2c(=O)n(-c3ccccc3C)nnc12`, the growth in the assay with SK-MEL-2 melanoma is 107%; in the assay with EKVX NSCLC, 74%; with SN12C renal, 105%; with UO-31 renal it was 73.4%; in the assay on TK-10 renal it was 146%; in the assay on ACHN renal it was 92.2%. Also, the growth is 91.7% in the assay on CAKI-1 renal; 127% with A498 renal; 61.2% with MOLT-4 leukemia; 60.4% in the assay on SR leukemia; 99.1% in the assay with OVCAR-8 ovarian; 101% in the assay on OVCAR-5 ovarian. Moreover, the growth in the assay with OVCAR-4 ovarian was 90.2%; in the assay on SK-OV-3 ovarian, 80.7%; in the assay with IGROV1 ovarian it was 63.9%; in the assay on OVCAR-3 ovarian it was 135%; in the assay with HS 578T breast, 112%; in the assay on NCI/ADR-RES ovarian, 93.3%.

As to `O=C1CCc2c(sc3[nH]c(=S)n(-c4ccc(OC(F)(F)F)cc4)c(=O)c23)C1`, the growth in the assay on SK-MEL-2 melanoma was 58.5%; with EKVX NSCLC, 56.7%; in the assay with SN12C renal it was 31.4%; with UO-31 renal, 44.4%; with TK-10 renal, 104%; in the assay on ACHN renal, 80.3%. In addition, the growth is 83.6% with CAKI-1 renal; 107% in the assay with A498 renal; 47.3% in the assay with MOLT-4 leukemia; 35.8% in the assay on SR leukemia; -21.7% (active) in the assay with RPMI-8226 leukemia; 53.6% in the assay with OVCAR-8 ovarian. For the same compound, the growth is 17.1% in the assay on OVCAR-4 ovarian; 104% in the assay on SK-OV-3 ovarian; 55.6% in the assay with IGROV1 ovarian; 13.2% in the assay on OVCAR-3 ovarian; 37.1% in the assay on HS 578T breast; 12.5% in the assay on NCI/ADR-RES ovarian.
